Compound activity deposited in PubChem by Sanford-Burnham Center for Chemical Genomics.
TRAIL sens C8: sensitizes caspase-8 expressing cells to TRAIL; NB7+C8 cells + TRAIL, ATPlite viability luminescence; inhibition (viability loss, TRAIL sensitization), % at 10 µM; 360,000 tested, 1% active;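 active means compounds causing at least 50% loss of cell viability in the single-dose screen, relative to plate controls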
SENP7 block: blocks the human protease SENP7 | recombinant SENP7, Z-RLRGG-aminoluciferin luminescence, 40 min | inhibition, % at 5 µM | 330,000 tested, 1.5% active;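 active means inhibition above about 50% at the single test dose, limit read from the data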
PPC-1+TRAIL kill: compounds killing PPC-1 cancer cells with TRAIL present (potentiator screen, no TRAIL-free arm) | 220,000 tested, 0.41% active | cell killing (% activity), % at 4 µM or 5 µM | PPC-1 cells + TRAIL, ATPLite viability luminescence;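 active means cell killing above 50% in the first pass at 4 µM, then a duplicate retest at 5 µM averaging 50% or more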
SENP6 block: blocks the human protease SENP6. Q9GZR1. Recombinant SENP6 catalytic domain, aminoluciferin luminescence. inhibition, % at 10 µM. 330,000 tested, 1.8% active. AID 2599;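 active means inhibition above about 50% at the single tested dose, limit read from the data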
SENP8 block-1: SENP8 protease inhibition. Q96LD8. purified SENP8, Z-RLRGG-aminoluciferin cleavage, luminescence. inhibition, % at 10 µM. 330,000 tested, 1.2% active. AID 2540; in the data active means inhibition above about 50%
Target sequence (Q96LD8 whole entry, looked up): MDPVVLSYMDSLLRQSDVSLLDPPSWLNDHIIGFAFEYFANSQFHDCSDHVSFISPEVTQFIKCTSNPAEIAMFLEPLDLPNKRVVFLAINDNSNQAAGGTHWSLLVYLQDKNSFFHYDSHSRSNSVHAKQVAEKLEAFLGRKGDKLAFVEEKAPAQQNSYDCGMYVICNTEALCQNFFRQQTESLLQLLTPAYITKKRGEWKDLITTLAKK
SENP8 block-2: blocks human SENP8 cleavage of Nedd8 substrate; Q96LD8; recombinant SENP8, Nedd8 substrate fluorescence; inhibition, % at 20 µM; 360,000 tested, 0.64% active; AID 602440; in the data active means inhibition mostly above about 40%, no sharp cut-off; inactive means mostly below about 27%
SENP8 conf: confirmation of human SENP8 protease inhibitors. inhibition, % at 12.5 µM. shares compounds with SENP7 block. 6,200 tested, 40% active. Recombinant SENP8, Z-RLRGG-aminoluciferin luminescence, 60 min;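 active means mean inhibition across replicates above about 50%, limit read from the data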
SENP6 conf: confirmation of human SENP6 protease inhibitors; shares compounds with SENP7 block; recombinant SENP6, Z-RLRGG-aminoluciferin luminescence; inhibition, % at 12.5 µM; 6,200 tested, 58% active
SENP7 confirm: human SENP7 inhibition, confirmed; shares compounds with SENP7 block; recombinant SENP7, Z-RLRGG-aminoluciferin luminescence, 40 min; inhibition, % at 12.5 µM; 6,200 tested, 69% active; AID 488917
Casp3 select: inhibits human caspase-3 in SENP selectivity test; shares compounds with SENP7 block; purified caspase-3, Z-DEVD-aminoluciferin luminescence, 60 min; inhibition, % at 12.5 µM; 6,200 tested, 60% active;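 active means mean inhibition above about 50%, limit read from the data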
Target sequence (P42574 28-227 limits assumed): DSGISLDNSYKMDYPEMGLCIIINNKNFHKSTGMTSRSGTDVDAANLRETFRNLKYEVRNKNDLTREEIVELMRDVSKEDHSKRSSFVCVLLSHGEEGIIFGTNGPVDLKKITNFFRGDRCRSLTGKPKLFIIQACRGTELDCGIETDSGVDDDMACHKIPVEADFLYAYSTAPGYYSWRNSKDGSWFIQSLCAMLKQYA
Luc interf: counter-screen for SENP inhibitors: luminescence interference; inhibition, % at 12.5 µM; Pre-incubated SENP8/Z-RLRGG-aminoluciferin, luciferase luminescence interference; 6,200 tested, 39% active; shares compounds with SENP7 block;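 active means mean inhibition above about 50% when retested at one dose, limit read from the data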
Numbers stand for hits; n = inactive; x = no result given. Compounds with a hit are over-represented: about 3% of the library has one in this group of screens.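 How the source made its calls, unless noted: active means mean inhibition above about 50% in the one-dose retest (limit read from the data); inactive means the rest.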

SMILES	TRAIL sens C8	SENP7 block	PPC-1+TRAIL kill	SENP6 block	SENP8 block-1	SENP8 block-2	SENP8 conf	SENP6 conf	SENP7 confirm	Casp3 select	Luc interf
Cc1c(NC(=O)c2cc3c(s2)CCCC3)c(=O)n(-c2ccccc2)n1C	n	n	n	n	61	n	n	n	n	n	n
O=C(Nc1cccnc1)c1cc(-c2ccco2)on1	n	58.3	n	n	n	n	n	n	63.5	79.0	n
Cc1cc(C(=O)Nc2ccc(N3CCCC3)c(Cl)c2)ccc1[N+](=O)[O-]	n	52	n	60	n	n	n	n	65	n	n
CCOc1ccc(CCNC(=O)Cc2ccc(NC(=O)C3=C(C)OCCS3)cc2)cc1	n	n	x	n	n	n	x	x	x	x	x
COc1ccccc1CNC(=O)CCC(=O)N1CC(C)Sc2ccccc21 (centres undefined)	n	n	x	n	n	n	x	x	x	x	x
COc1ccc(/C(=N/Nc2ncnc3ccccc23)C(=O)O)cc1	n	n	x	n	n	n	x	x	x	x	x
CCn1cc(C(=O)NCCCN2CCC(C)CC2)c(=O)c2cc(S(=O)(=O)N3CCOCC3)ccc21	n	n	x	n	n	n	x	x	x	x	x
O=C1CN(C(=O)COC(=O)c2ccc([N+](=O)[O-])s2)c2ccccc2N1	n	n	x	53	65	n	n	85	n	n	n
COc1ccc(C2=Nc3cccc4cccc(c34)N2)cc1	n	n	n	n	n	n	x	x	x	x	x
CCOc1ccccc1C(=O)NCC(=O)NNC(=O)CN(C)S(=O)(=O)c1ccc(Cl)cc1	n	n	x	n	n	n	x	x	x	x	x
O=C(COC(=O)CNS(=O)(=O)c1c(Cl)cccc1Cl)Nc1cccnc1Cl	n	n	n	n	n	n	x	x	x	x	x
COc1ccc(C(=O)Nc2nc3ccccc3s2)cc1	60	93	x	96	89	n	n	94	101	88	85
O=C1CN(C(=O)COc2ccc(Cl)c(Cl)c2)c2ccccc2N1	n	n	x	n	n	n	x	x	x	x	x
O=C(Nc1nc2ccc(Cl)cc2s1)c1ccco1	n	89	n	86	81	n	n	80	59	86	n
COc1ccc(C2=Nc3ccccc3NC(=O)C2N(C(=O)c2ccnc3ccccc23)c2ccccc2)cc1 (centres undefined)	n	x	x	x	x	n	x	x	x	x	x
Cn1c(CSc2nc3ccccc3s2)nnc1SCC(=O)NCCN1CCOCC1	n	76	n	n	n	n	n	n	n	n	n
Fc1cccc(/C=N/Nc2nccnc2Cl)c1	n	99	x	97	93	n	96	96	102	98	96
O=C(Nc1ccc(N2CCOCC2)cc1)c1nc2ccccc2s1	n	98	n	95	75	n	n	n	n	n	n
COc1cc(OC)cc(C(=O)Nc2ccc3nc4n(c(=O)c3c2)CCCC4)c1	n	86.3	x	87.2	76.6	n	57.8	82.5	96.4	91.6	80.3
CCc1ccc(C(=O)COC(=O)c2n[nH]c3ccccc23)cc1	n	74	n	n	77	n	n	78	93	61	n
Cn1cccc1C(=O)NCCc1ccc(Cl)cc1	n	55	x	62	n	n	n	n	82	72	58
O=C(Nc1ncc([N+](=O)[O-])s1)c1cccs1	n	99	x	97	96	n	96	98	103	98	98
Cc1cc(CNC(=O)COC(=O)c2ccc(Cl)c(N)c2)cc(C)c1O	n	n	x	n	n	n	x	x	x	x	x
O=C1NC(=S)S/C1=C/c1ccc(OC(=O)c2ccco2)cc1	n	n	x	76	n	n	n	n	n	n	n
